# High-throughput results: PubChem BioAssay, National Center for Advancing Translational Sciences (NCATS)
# ERK EGF block – blocks ERK signaling stimulated by EGF; Potency, µM (series often up to 11.5 µM), for inactives: top-dose activity change, negative = inhibition, usual class: inhibitors; HEK293-V1b, EGF-stimulated phospho-ERK AlphaScreen; AID 1454; 0.41% of 130,000 active; active = well fitted inhibition curve with a large enough effect;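 note: plate controls were stimulated vehicle wells for no effect and unstimulated vehicle basal for full effect; nearly all actives have a fitted effect of over 55% in size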
#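 EGF-stimulated (25 nM, 5 min) phospho-ERK in HEK293 cells stably expressing V1b, cells pretreated 30 min with compound at 37C. Homogeneous AlphaScreen read on lysates.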
# Active calls of the source: *; [ ] = dose if it differs, or a comment. This is one part of a sample in which hits are shown more often than they occur. Potency is the fitted concentration of half-maximal effect.
SMILES,ERK EGF block
COC(=O)[C@@]1(C)CCC[C@@]2(C)c3ccc(O)c(C(C)C)c3CCC21 (some centres undefined),22.4µM*
Cc1cccc(N=C2NC(=O)/C(=C/c3cccs3)S2)c1,25.1µM*
O=C(NC1CCCC1)c1cc(COc2ccc3ncccc3c2)on1,-9.8%[57.5 µM]
CCCCCS(=O)(=O)CCCCCCCCCCn1c(-c2ccc(O)cc2)c(C)c2cc(O)ccc21,14.1µM*
CC1=NN(c2ccccc2)C(=O)/C1=C\c1cc(C)n(-c2ccccc2)c1C,-5.4%
CN1/C(=C\C(=O)CSc2nncn2C)C(C)(C)c2ccccc21,1.7%
COc1cc(/C=C(\C#N)C(N)=O)ccc1OS(=O)(=O)c1ccc(C)cc1,-4.0%
CN=c1scc(-c2ccco2)n1/N=C/c1ccc(O)c(O)c1,-4.5%
Cc1sc2ncnc(N/N=C/c3ccccc3O)c2c1C,4.3%
Cn1cc(CN2CCN(CCc3ccccc3)C(CCO)C2)cn1 (centres undefined),-8.0%[57.5 µM]
CCCC(=O)Nc1ncnc2c1ncn2[C@@H]1O[C@H]2COP(=O)(O)O[C@@H]2[C@@H]1OC(=O)CCC,-2.6%[25.7 µM]
COc1ccc2[nH]cc(CCNc3nc(-c4ccoc4)nc4ccccc34)c2c1,34.6%
Cc1ccc(-c2nnc(CCC(=O)N(C)Cc3nccs3)o2)s1,-2.0%
COc1ccc(CCN2C(=O)CC(NNC(=O)c3ccccc3Br)C2=O)cc1 (centres undefined),5.2%
Cc1ccc(-c2n[nH]c(=S)n2C)cc1Cl,25.4%
O=C1Nc2ccccc2S/C1=C/c1cccs1,-1.0%[57.5 µM]
O=C(Nc1ccc(CN2CCOCC2)cc1)c1ccc(-c2ccc(Cl)cc2Cl)o1,25.1µM*
CC(=O)c1cccc(NC(=O)c2csc3c2CCCCC3)c1,-12.8%
CC(=O)c1cccc(NC(=O)Nc2csc3c2CCCC3)c1,25.1µM*
Cc1nnc(NC(=O)c2ccc(S(=O)(=O)C(F)F)cc2)s1,5.1%[57.5 µM]
CCCC(=O)N1c2ccccc2C(=C2SC(C(=O)OC)=C(C(=O)OC)S2)C(=S)C1(C)C,12.6µM*
CCCSc1nnc(NC(=O)Cc2ccc(OC)c(OC)c2)s1,-8.6%
COc1ccc(CSc2nncn2N)cc1[N+](=O)[O-],4.1%
COC(=O)C1=C(C)NC(=S)NC1c1ccco1 (centres undefined),-2.3%
CCOc1cccc(=O)c2c(C)n(-c3ccc(C(=O)O)cc3)c(C)c12,-12.7%[57.5 µM]
SMILES,ERK EGF block
Cc1csc2c(N3CCN(C(=S)Nc4ccc(C(F)(F)F)cc4)CC3)ncnc12,-17.1%[57.5 µM]
Cc1cccc(C)c1-n1c(C)nn(Cc2ccc([N+](=O)[O-])cc2)c1=O,-0.1%
CCN1/C(=C2\C(=O)N(C)C(=S)N2C)C=Cc2cc(OC)ccc21,2.4%
CCOc1ccc(/C(O)=C2/C(=O)C(=O)N(c3ncccn3)C2c2ccc(C)cc2)cc1 (centres undefined),-3.9%[57.5 µM]
COc1ccccc1S(=O)(=O)c1ccccc1[N+](=O)[O-],-11.0%
Cc1ccc(-n2c(C)cc(/C=N/NC(=O)CC3(C)OCCO3)c2C)c(C)c1,-2.1%
COc1ccc(C(CCO)NC(=O)c2cccs2)cc1OC (centres undefined),5.4%
O=C(NCCc1cn2ccccc2n1)c1cc(COc2ccc3ncccc3c2)on1,28.2µM*
COc1ccc(/C(O)=C2/C(=O)C(=O)N(c3ncccn3)C2c2ccc(OC)cc2)cc1 (centres undefined),-3.2%
CCN(CC)CCn1c(=N)n(CC(O)COc2ccccc2)c2ccccc21 (centres undefined),-0.1%[57.5 µM]
COc1ccccc1C(=O)N/C(=C/c1ccccc1)C(=O)Nc1ccc(C(=O)O)cc1,-1.0%
Cn1ncc2c(Nc3ccccc3Cl)nc(Cl)nc21,-1.6%[57.5 µM]
COc1cc(NC(=O)COC(=O)c2ccc(S(=O)(=O)N3CC(C)CC(C)C3)cc2)c(C)cc1[N+](=O)[O-] (centres undefined),0.7%
COc1ccc(-c2nc(C#N)c(NCCc3ccccc3)o2)cc1,28.2µM*
O=C(CCN1C(=O)/C(=C/c2ccc(F)cc2)SC1=S)NNC(=O)c1ccncc1,-0.2%
O=C(NCC(c1cccs1)N1CCOCC1)c1ccccc1NS(=O)(=O)c1cccc([N+](=O)[O-])c1 (centres undefined),-6.7%
C=CC[n+]1c(/C=C2\C=Cc3cc(C)ccc3N2CC)ccc2ccccc21,22.4µM*
COc1ccc(CN(CC(=O)NC2CCCC2)C(=O)c2ccc(-c3ccccc3)[nH]2)cc1,2.2%
Clc1cccc(Cl)c1CSc1nnc(-c2ccncc2)s1,16.3%[57.5 µM]
CCCCCn1c(=O)c(-c2nc3ccccc3[nH]2)c(O)c2ccccc21,-3.3%
CN(C)/C=C(\C=O)c1c(Cl)cccc1Cl,-5.6%
COCCN(CCOC)C(=O)CCn1c(=O)oc2ccccc21,3.2%
CC(=O)Oc1ccc2c(c1C(C)C)CCC1C(C)(C)CCC[C@@]21C (some centres undefined),6.9%
CC(=O)c1ccc(NC(=O)COC(=O)c2ccccc2N=Nc2ccc(N(C)C)cc2)cc1,28.1%
CC(C)CN1CCC(=O)N([C@H](CSc2ccc(Br)cc2)c2ccccc2)CC1,-1.1%[57.5 µM]
SMILES,ERK EGF block
O=C1CCCN1CN(C(=O)c1ccccc1)c1ccccc1,-3.9%
CN(C)CCNC(=O)/C(=N\O)c1ccccn1,-4.2%
CCCONC(=O)Nc1ccccc1[N+](=O)[O-],4.4%
CCN(CC)CCC(=O)c1ccc(F)cc1,-2.2%
NC(=O)C(=O)N/N=C/c1c[nH]c2ccc(Br)cc12,15.1%
O=C(O)c1cccc(Nc2ncnc3sccc23)c1,-2.4%
CC(=O)Nc1ccc(NC(=O)c2cccc3c2-c2ccccc2C3=O)cc1,-3.7%
COCCN1C=C2C(=O)C(C)(OC(=O)c3cccs3)C(=O)C=C2C=C1CCCC(=O)OC (centres undefined),-11.4%[57.5 µM]
Cc1nc2ccccc2nc1OCc1ccccc1,-3.1%
Cc1csc2c(N3CCN(C(=O)NC(C)(C)C)CC3)ncnc12,6.8%[57.5 µM]
CCc1cc[n+](C2=C([O-])c3ccccc3C(=O)/C2=N\S(=O)(=O)c2cccs2)cc1,9.5%
Cc1cccc(Nc2ncnc3ccc(Br)cc23)c1,1.78µM*
Cc1cc(C(=O)Nc2ccc(C)c(S(=O)(=O)N3CCOCC3)c2)c(C)o1,-7.0%
O=C(/C=C/c1ccc(Cl)cc1Cl)NC(=S)Nc1ccc(CN2CCOCC2)cc1,3.3%
CCCCC(CC)CNC(=O)Cn1c(=S)[nH]c2ncccc2c1=O (centres undefined),-1.4%
S=C(NC1CCCC1)N1CCN(c2cccc(Cl)c2)CC1,-1.1%
Cc1cccc(CNc2ncnc3ccc(-c4cccnc4)cc23)c1,8.91µM*
Clc1nc(NCc2cccnc2)nc(N2CCOCC2)n1,12.0%
S=C1NCCc2ccccc2C1c1ccccc1Cl (centres undefined),12.1%
Cc1csc(SCc2nc3scc(-c4ccccc4)c3c(=O)[nH]2)n1,-3.4%
CCN(CC)S(=O)(=O)c1cc(NC(=O)Cn2ncc(Cl)c(Cl)c2=O)ccc1C,20µM*
Cc1ccc(N/C(=N/S(=O)(=O)c2cccs2)c2ccccc2)c(C)c1,3.5%
CC(C)N(C(C)C)S(=O)(=O)c1ccc(Cl)nc1,2.1%
Cc1ccc(SC[C@H](c2ccccc2)N2CCN(C)CCC2=O)cc1,-16.3%[57.5 µM]
COc1ccc(N(C(=O)c2ccco2)S(=O)(=O)c2ccc(F)cc2)cc1,-3.6%
